Test [1] can be described thus: A549 cell viability effects, profiling panel, calcein-AM fluorescence, 48 h, basal (AID 1162). The settings on record: higher = more signal.
Test [2] in a line: adipocyte viability effects, profiling panel, cell-based, 3T3-L1 adipocytes, calcein-AM fluorescence, 48 h, basal (AID 1163). Conditions: 3T3-L1 adipocytes viability, higher = more signal.
Test [3] in a line: HepG2 cell viability effects, profiling panel, calcein-AM fluorescence, 48 h, basal (AID 1164). Conditions: higher = more signal.
Test [4] can be described thus: MM1S cell viability effects, profiling panel, calcein-AM fluorescence, 48 h, basal (AID 1165).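 Further: viability of MM1S multiple myeloma cells under basal unstimulated conditions.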 Conditions: higher = more signal.
Test [5] is described as follows: basal RPMI8226 viability, no added stimulus, profiling panel, cell-based, calcein-AM fluorescence, 48 h, PK04 Diversity Set (AID 1166).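 Further: cells grown under basal conditions without added stimulus.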 The settings on record: RPMI8226 myeloma viability, higher = more signal.
Test [6] can be described thus: basal HepG2 mitochondrial membrane potential changes, profiling panel, cell-based, JC-1 fluorescence, 24 h, 100 nL compound (AID 1167). Conditions: higher = more signal.
A short description of test [7]: basal 3T3-L1 adipocyte mitochondrial potential changes, profiling panel, cell-based, JC-1 fluorescence, 3T3-L1 adipocytes, 24 h, 100 nL compound (AID 1168). Conditions: JC-1 mitochondrial fluorescence, higher = more signal, called active from +8 up or from −8 down.
Test [8] is described as follows: basal RPMI8226 mitochondrial membrane potential changes, profiling panel, cell-based, JC-1 fluorescence, 24 h, 100 nL compound (AID 1169). Conditions: RPMI8226 myeloma, JC-1 mitochondrial potential fluorescence, higher = more signal.
The nature of test [9]: basal MM1S mitochondrial membrane potential changes, profiling panel, cell-based, JC-1 fluorescence, 24 h, 100 nL compound (AID 1170). The settings on record: higher = more signal.
A short description of test [10]: A549 lung cancer cell viability effects, profiling panel, resazurin fluorescence, 24 h, PK04 Diversity Set (AID 1171). The settings on record: higher = more signal, called active from +8 up or from −8 down. For orientation: Alamar Blue is a resazurin reagent that responds to reducing activity.

Calls of active or inactive are those of the source.
Further: test concentration not given here.

Regarding `CC(C)CN1CCc2nc(-c3ccccc3)c3c(c2CC1)CO[C@@H](C)C3`, the z-score is 0.277 in [1]; 0.493 in test [2]; -0.0216 in [3]; -2.48 in [4]; -1.32 in test [5]; 0.93 in [6]. Further, the z-score in test [7] was 0.163 (inactive); in test [8], 0.0637; in test [9], 0.75; in [10] it was 0.569 (inactive).

For `C#CCCCON=C1C[C@@H](O)[C@@H](O)[C@@H]2[C@@H]3C(=O)N(c4cccc(Oc5ccccc5)c4)C(=O)[C@@H]3CC[C@@H]12`, the z-score in [1] was -0.559; in test [2] it was 0.43; in test [3] it was -1.57; in test [4] it was -0.399; in test [5], -0.2; in [6], 0.106. Moreover, the z-score in test [7] is 0.126 (inactive); in [8] it was -0.56; in test [9], 0.835; in test [10], -0.248 (inactive).

With `CC[C@@H](c1ccccc1)n1c(=O)n2n(c1=O)[C@H]1[C@H](O)[C@@H]3O[C@@H]3C(=NOCC=C(C)CCC=C(C)C)[C@H]1CC2`, the z-score in test [1] is -0.821; in test [2], 0.722; in test [3], -1.48; in test [4] it was -3.08; in test [5] it was -3.74; in test [6], -2.4. Besides, the z-score was 0.151 (inactive) in test [7], -0.829 in [8], 0.198 in [9] and -0.0334 (inactive) in test [10].

Consider `COc1cccc([C@@H]2Oc3ccc(Br)cc3C(=O)[C@H]2O)c1`, for which the z-score in test [1] was 1.31; in test [2], -0.397; in [3], -1.24; in test [4], -3.44; in test [5] it was -1.73; in test [6], -3.15. Further, the z-score in test [7] was -0.584 (inactive); in [8], -0.0726; in [9] it was -1.31; in test [10], -0.269 (inactive).

Take `CC(CCC(=O)OC[C@H]1O[C@H](C#Cc2ccccc2)C=C[C@@H]1Oc1ccc(C)cc1)=NOC[C@@H](O)[C@H]1O[C@@H]2OC(C)(C)O[C@@H]2[C@H]1O`: the z-score in test [1] is 0.0105; in test [2], -0.0958; in [3], 0.0263; in test [4] it was -0.567; in test [5], -1.53; in [6], -0.791. The z-score in test [7] was -0.649 (inactive); in [8] it was -0.0641; in test [9] it was -1.26; in [10] it was -0.042 (inactive).

For the compound `Cc1cc2c(c(=O)o1)[C@H](O)[C@H]1O[C@H]1C2=O`, the z-score is -0.728 in [1]; 0.287 in test [2]; -1.03 in test [3]; -3.45 in test [4]; -2.96 in test [5]; -1.31 in test [6]. Also, the z-score in [7] is -0.883 (inactive); in test [8], 0.433; in test [9], -1.12; in [10], -0.506 (inactive).

With `O=C1[C@H]2[C@H]3[C@H](O)[C@H](O)CC(=NOC[C@@H](O)COCc4ccco4)[C@H]3CC[C@H]2C(=O)N1Cc1ccc2c(c1)OCO2`, the z-score was -0.259 in [1]; -0.672 in test [2]; -1.05 in test [3]; -0.642 in test [4]; -0.334 in test [5]; -0.41 in test [6]. Further, the z-score is -0.339 (inactive) in test [7], -0.149 in test [8], -0.635 in [9] and -0.138 (inactive) in test [10].

As to `CCCNC(=O)OC[C@H]1O[C@H](CCON=CC[C@@H]2C=C[C@H](OC(C)=O)[C@@H](COC(C)=O)O2)C=C[C@@H]1Oc1ccc(OC)cc1`, the z-score is 0.51 in test [1]; -0.217 in test [2]; -0.24 in test [3]; -0.516 in [4]; -1.28 in [5]; -1.14 in [6]. The z-score in [7] was -1.12 (inactive); in test [8] it was -0.057; in test [9] it was 0.306; in test [10] it was 0.248 (inactive).

Take `COC(=O)CC=C[C@@H](C)[C@@H](C=NO[C@H](C)c1cn([C@@H]2COC[C@H]2O)nn1)OC`: the z-score is 0.947 in test [1]; -0.0678 in test [2]; 0.185 in [3]; 0.415 in test [4]; -0.507 in [5]; 1.2 in [6]. Further, the z-score in [7] was -0.39 (inactive); in [8], 0.146; in test [9] it was -0.469; in [10], -0.567 (inactive).

Consider `COc1cccc([C@H]2Oc3ccc(OC)cc3C(=NO[C@H](C)c3cn([C@@H]4COC[C@H]4O)nn3)[C@@H]2O)c1`, for which the z-score in test [1] is -1.3; in test [2], 0.67; in test [3], -0.428; in test [4], -0.717; in test [5], -0.786; in test [6], -0.832. Also, the z-score is 0.839 (inactive) in test [7], 0.161 in [8], -0.761 in test [9] and -0.481 (inactive) in test [10].

Turning to `CC1(C)OCC(C(O)C2=CCCCC2=O)CO1` (stereo not given), the z-score in test [1] was -0.423; in test [2], 1.76; in test [3], 0.588; in test [4], -0.402; in test [5] it was -0.999; in [6], 1.28. The z-score in [7] is -0.0827 (inactive); in [8], -0.606; in test [9] it was 0.724; in test [10], -0.939 (inactive).

`CCCC[C@H]1OB(O)C[C@H]2C1=C(C)C[C@H]1C(=O)N(C)C(=O)[C@H]12`: the z-score was -0.203 in test [1]; -0.623 in test [2]; -1.02 in test [3]; -2.27 in test [4]; -0.848 in test [5]; -1.79 in test [6]. The z-score in test [7] is -0.467 (inactive); in test [8], 0.391; in [9] it was 0.203; in [10], -0.794 (inactive).

Regarding `[N-]=[N+]=NCc1ccccc1C[C@]1(C(=O)NCc2ccccc2)N=C(c2ccc(OCCCO)cc2)O[C@H]1c1ccccc1N=[N+]=[N-]`, the z-score in test [1] was -0.71; in test [2], 0.0331; in [3] it was -1.03; in test [4], -2.98; in test [5], -4.24; in test [6], 0.504. In addition, the z-score was -0.249 (inactive) in [7], -1.17 in test [8], -1.5 in test [9] and -0.883 (inactive) in test [10].

Consider `CCOC(=O)CCN1C(=O)[C@H]2[C@H]3[C@H](O)[C@H](O)CC(=O)[C@H]3CC[C@H]2C1=O`, for which the z-score in [1] is -0.439; in test [2], 1.43; in test [3], 0.0368; in test [4], -0.904; in test [5], -0.122; in test [6], -0.103. In addition, the z-score in test [7] was -0.237 (inactive); in [8], 0.0295; in test [9] it was -1.28; in test [10], -0.125 (inactive).

Turning to `Cc1ccc(F)cc1S(=O)(=O)N[C@@H]1CCN(Cc2ccc(CC(C)C)cc2)C1`, the z-score in [1] is -0.815; in test [2] it was -0.537; in test [3], -1.8; in test [4], -3.34; in test [5], -3.56; in test [6], -1.08. For the same compound, the z-score in test [7] was -0.545 (inactive); in test [8], -1.14; in [9], -2.19; in test [10], 0.0665 (inactive).

Turning to `CN1C(=O)[C@@]2(CCC(=O)OC(C)(C)C)N=C(c3ccc(OCCCO)cc3)O[C@H]2c2ccccc21`, the z-score in test [1] is 0.575; in [2], 1.36; in test [3], -0.614; in test [4], -1.85; in [5], -3.45; in test [6], 0.543. Further, the z-score in test [7] was -0.207 (inactive); in test [8], -1.18; in test [9], -0.696; in test [10] it was -0.54 (inactive).

The values are drawn from PubChem BioAssay.
